Experimental data published in the supplement of paper PMC10849652.
Targets with a hit are over-represented here; the source holds about 7,900 in all. About 0.6% of all pairs of compound and target were hits.

What was measured:
Test in all cases: log2 fold change, soluble protein after heating vs DMSO (PISA); higher = thermal stabilisation; K562 cells, 10 uM, 30 min; active = over 0.2 and 3.5 SD of the protein, either way, in both replicates (recomputed)
IRAK-1-4 Inhibitor I = compound: C1COCCN1CCN2C3=CC=CC=C3N=C2NC(=O)C4=CC(=CC=C4)[N+](=O)[O-] [IRAK-1-4 Inhibitor I]
Summary of the method: (§1)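 K562 cells at 2×10^6 cells/mL were given 10 μM compound for 30 min. Aliquots then went through 3 min of heating across 48°C-58°C, were pooled, and were extracted in PBS with 0.5% NP-40 at 4°C, and the supernatant after 21,000xg for 90 min was quantified by TMTpro 16plex LC-MS/MS with channel sums equalised. Thermal stability relative to control samples, from duplicates, is given as log2 fold change.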

ibrutinib = compound: C=CC(=O)N1CCC[C@@H](n2nc(-c3ccc(Oc4ccccc4)cc3)c3c(N)ncnc32)C1 [ibrutinib]
Summary of the method: as §1

[1] = compound: CC(=O)c1cnc2ccc(-c3cc(Cl)c(O)c(Cl)c3)nc2c1N[C@H]1CC[C@H](CN(C)C)CC1
Summary of the method: as §1

ralimetinib = compound: CC(C)(C)Cn1c(N)nc2ccc(-c3[nH]c(C(C)(C)C)nc3-c3ccc(F)cc3)nc21 [ralimetinib]
Summary of the method: as §1

[2] = compound: CC(C)(O)CC(=O)NCCn1ccc2ncnc(Nc3ccc(Oc4cccc(C(F)(F)F)c4)c(Cl)c3)c21
Summary of the method: as §1

[3] = compound: CC(C)C1=C2N=C(C=C(N2N=C1)NCC3=CC=CC=C3)NCCCCCCN
Summary of the method: as §1

[4] = compound: CC(C)C[C@@H](C=O)NC(=O)[C@H](CC(C)C)NC(=O)[C@H](CC(C)C)NC(=O)OCc1ccccc1
Summary of the method: as §1

pinometostat = compound: CC(C)N(C[C@H]1O[C@@H](n2cnc3c(N)ncnc32)[C@H](O)[C@@H]1O)[C@H]1C[C@@H](CCc2nc3cc(C(C)(C)C)ccc3[nH]2)C1 [pinometostat]
Summary of the method: as §1

[5] = compound: CC1=C(C(CC(=O)N1)C2=CC=C(C=C2)C(F)(F)F)C(=O)NC3=C(C=C4C(=C3)C=NN4)F
Summary of the method: as §1

[6] = compound: CC1=C(C2=C(C=C1)C(=O)C3=CC=CC=C3N2CCCN)C
Summary of the method: as §1

[7] = compound: CC1=C(C=C(C=C1)NC(=O)C2=CC(=CC=C2)C(C)(C)C#N)NC3=CC4=C(C=C3)N=CN(C4=O)C
Summary of the method: as §1

[8] = compound: CC1=C(C=C(C=C1)NC(=O)C2=CC(=CC=C2)N(C)C)NC(=O)C3=CC=C(C=C3)O
Summary of the method: as §1

[9] = compound: CC1=CC=C(C=C1)SC2=C3C=C(SC3=CN=C2)C(=O)N
Summary of the method: as §1

[10] = compound: CC1=NC(=CC=C1)C2=C(N=C(N2)C(C)(C)C)C3=CC4=NC=CN=C4C=C3
Summary of the method: as §1

Nexturastat A = compound: CCCCN(Cc1ccc(C(=O)NO)cc1)C(=O)Nc1ccccc1 [Nexturastat A]
Summary of the method: as §1

vemurafenib = compound: CCCS(=O)(=O)Nc1ccc(F)c(C(=O)c2c[nH]c3ncc(-c4ccc(Cl)cc4)cc23)c1F [vemurafenib]
Summary of the method: as §1

[11] = compound: CCCS(=O)(=O)Nc1ccc(F)c(C(=O)c2c[nH]c3ncc(Cl)cc23)c1F
Summary of the method: as §1

[12] = compound: CCCc1cc(C)[nH]c(=O)c1CNC(=O)c1cc(-c2ccnc(N3CCN(C)CC3)c2)cc2c1cnn2C(C)C
Summary of the method: as §1

givinostat = compound: CCN(CC)Cc1ccc2cc(COC(=O)Nc3ccc(C(=O)NO)cc3)ccc2c1 [givinostat]
Summary of the method: as §1

barasertib = compound: CCN(CCCOc1ccc2c(Nc3cc(CC(=O)Nc4cccc(F)c4)[nH]n3)ncnc2c1)CCOP(=O)(O)O [barasertib]
Summary of the method: as §1

Measured: log2 fold change

NA, A0A096LPI6
inactive: IRAK-1-4 Inhibitor I 0.065 | ibrutinib 0.022 | [1] 0.046 | ralimetinib -0.057 | [2] 0.008 | [3] 0.058 | [4] -0.016 | pinometostat -0.043 | [5] 0.018 | [6] 0.004 | [7] -0.018 | [8] 0.032 | [9] 0.051 | [10] 0.039 | Nexturastat A -0.093 | vemurafenib 0.008 | [11] 0.052 | [12] -0.033 | givinostat -0.055 | barasertib -0.003

NEDD4 isoform 4 (UniProt P46934)
Sequence of UniProt P46934 (P46934 whole entry, looked up): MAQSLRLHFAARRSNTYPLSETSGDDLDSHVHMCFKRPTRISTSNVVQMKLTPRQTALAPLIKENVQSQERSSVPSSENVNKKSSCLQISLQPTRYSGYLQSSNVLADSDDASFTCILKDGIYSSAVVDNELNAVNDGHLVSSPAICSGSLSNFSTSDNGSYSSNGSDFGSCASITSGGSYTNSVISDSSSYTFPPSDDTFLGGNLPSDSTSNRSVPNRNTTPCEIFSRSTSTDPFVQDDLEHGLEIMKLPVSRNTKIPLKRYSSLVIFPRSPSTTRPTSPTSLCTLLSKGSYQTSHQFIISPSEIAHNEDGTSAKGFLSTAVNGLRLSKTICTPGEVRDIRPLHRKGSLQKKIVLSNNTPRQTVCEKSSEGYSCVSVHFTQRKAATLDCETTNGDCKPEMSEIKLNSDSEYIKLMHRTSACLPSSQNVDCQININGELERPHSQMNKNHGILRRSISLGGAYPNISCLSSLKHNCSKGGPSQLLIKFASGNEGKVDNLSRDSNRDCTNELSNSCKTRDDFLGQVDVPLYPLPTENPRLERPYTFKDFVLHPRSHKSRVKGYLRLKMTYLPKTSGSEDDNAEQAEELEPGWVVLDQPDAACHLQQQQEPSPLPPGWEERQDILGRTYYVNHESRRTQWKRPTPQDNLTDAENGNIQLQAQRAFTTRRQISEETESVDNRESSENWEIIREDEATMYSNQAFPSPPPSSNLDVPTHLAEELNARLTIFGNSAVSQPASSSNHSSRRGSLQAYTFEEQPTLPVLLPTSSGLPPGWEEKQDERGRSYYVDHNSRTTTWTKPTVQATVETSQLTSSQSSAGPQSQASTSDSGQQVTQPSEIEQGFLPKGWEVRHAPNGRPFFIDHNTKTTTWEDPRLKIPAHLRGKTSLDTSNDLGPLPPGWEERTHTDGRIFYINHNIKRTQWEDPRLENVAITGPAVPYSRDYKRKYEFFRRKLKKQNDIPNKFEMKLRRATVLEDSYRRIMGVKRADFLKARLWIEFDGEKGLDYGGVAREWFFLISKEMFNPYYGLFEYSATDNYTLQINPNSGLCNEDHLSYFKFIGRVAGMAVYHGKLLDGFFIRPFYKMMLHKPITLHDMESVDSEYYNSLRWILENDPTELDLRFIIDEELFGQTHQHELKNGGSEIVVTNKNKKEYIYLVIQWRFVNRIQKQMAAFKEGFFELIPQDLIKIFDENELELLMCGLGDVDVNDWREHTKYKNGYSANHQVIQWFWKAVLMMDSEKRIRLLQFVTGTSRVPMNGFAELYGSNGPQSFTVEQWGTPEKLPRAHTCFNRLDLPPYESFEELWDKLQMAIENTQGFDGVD
inactive: IRAK-1-4 Inhibitor I 0.002 | ibrutinib -0.038 | [1] 0.02 | ralimetinib -0.014 | [2] -0.027 | [3] -0.124 | [4] 0.019 | pinometostat -0.03 | [5] -0.025 | [6] -0.065 | [7] -0.069 | [8] -0.011 | [9] -0.025 | [10] 0.047 | Nexturastat A -0.04 | vemurafenib 0.029 | [11] 0.026 | [12] 0.026 | givinostat 0.018 | barasertib 0.009

NEU1 (UniProt Q99519)
active: [3] -0.379
inactive: IRAK-1-4 Inhibitor I -0.136 | ibrutinib -0.069 | [1] -0.175 | ralimetinib 0.05 | [2] 0.018 | [4] 0.166 | pinometostat -0.021 | [5] 0.049 | [6] -0.131 | [7] 0.031 | [8] -0.048 | [9] 0.029 | [10] 0.118 | Nexturastat A 0.068 | vemurafenib -0.002 | [11] -0.008 | [12] 0.057 | givinostat 0.036 | barasertib 0.059

OXSM (UniProt Q9NWU1)
Sequence of UniProt Q9NWU1 (Q9NWU1 whole entry, looked up): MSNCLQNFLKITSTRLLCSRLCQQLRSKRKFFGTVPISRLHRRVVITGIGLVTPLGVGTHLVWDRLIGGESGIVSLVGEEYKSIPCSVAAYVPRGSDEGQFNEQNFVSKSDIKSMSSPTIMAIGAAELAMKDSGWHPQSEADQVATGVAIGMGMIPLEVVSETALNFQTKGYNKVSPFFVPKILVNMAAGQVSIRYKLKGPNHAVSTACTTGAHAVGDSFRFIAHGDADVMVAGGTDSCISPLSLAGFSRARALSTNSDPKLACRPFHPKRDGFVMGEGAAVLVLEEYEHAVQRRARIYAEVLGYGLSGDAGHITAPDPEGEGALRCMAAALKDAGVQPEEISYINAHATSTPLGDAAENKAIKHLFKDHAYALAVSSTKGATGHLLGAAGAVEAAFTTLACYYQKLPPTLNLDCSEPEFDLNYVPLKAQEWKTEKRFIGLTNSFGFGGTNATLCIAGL
active: givinostat -0.234
inactive: IRAK-1-4 Inhibitor I 0.032 | ibrutinib 0.064 | [1] 0.017 | ralimetinib 0.008 | [2] 0.031 | [3] 0.041 | [4] -0.025 | pinometostat -0.067 | [5] -0.023 | [6] -0.011 | [7] -0.023 | [8] -0.057 | [9] 0.023 | [10] 0.003 | Nexturastat A -0.061 | vemurafenib 0.01 | [11] 0.045 | [12] -0.03 | barasertib -0.034
